High-throughput results: PubChem BioAssay, National Center for Advancing Translational Sciences (NCATS)
Compounds with a hit are over-represented: about 9.4% of the library has one in this group of screens.
Pf growth 96h – Primary qHTS for delayed death inhibitors of the malarial parasite plastid, 96 hour incubation; Potency, µM (series often up to 28.7 µM), hits mostly inhibitors; P. falciparum luciferase reporter growth, 96 h; actives 6.9% (n = 320,000)
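Two parasite generations (96 h, 37 C, 5% CO2) of compound exposure in infected erythrocytes (0.05% parasitemia, 2% hematocrit). Luciferase-reporter P. falciparum; decreased luminescence indicates inhibited growth, aimed at apicoplast-acting delayed death.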
SARS PLpro yeast – qHTS of Yeast-based Assay for SARS-CoV PLP; actives 0.19% (n = 330,000); Potency, µM (titrated, usually from 32.9 µM), usual class: activators; S. cerevisiae expressing SARS-CoV PLpro, growth rescue; calls by dose curve; also: nearly all actives have a fitted effect of over 55% in size
AMA1 RON2 block – qHTS for Inhibitors of AMA1-RON; Towards Development of Antimalarial Drug Lead: Primary Screen | AlphaScreen AMA1-biotinylated RON2 peptide binding | Potency, µM (doses to about 58.2 µM), usual class: inhibitors | actives 0.2% (n = 360,000); also: nearly all actives have a fitted effect of over 45% in size
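AMA1 (3D7) with his tag at 25 nM final met compounds first, then biotinylated RON2 peptide at 25 nM; detection used donor plus acceptor beads, 10 µg/mL apiece, read by AlphaScreen after 30 min at room temperature.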
Pf growth 48h – Primary qHTS for delayed death inhibitors of the malarial parasite plastid, 48 hour incubation; P. falciparum luciferase growth in erythrocytes, 48 h; Potency, µM (top dose mostly 28.7 µM), usual class: inhibitors; AID 504832, 2011; actives 5.9% (n = 310,000)
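Luminescence readout; reporter = integrated firefly luciferase in P. falciparum. RBC culture at 2% hematocrit, 0.1% parasitemia final, 37 C/5% CO2; decreased signal taken as growth inhibition.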
A number is an active result; 0 = inactive; ? = inconclusive; - = no result shown; [ ] = remark or other dose. Unless noted, calls follow the shape of the dose curve; as a rule, active = well fitted curve in the direction sought with a large enough effect; inconclusive = small, poorly fitted or top-dose-only effect, or another doubt; inactive = no such curve, though single readings can be large; an effect the other way counts as inactive or inconclusive.

SMILES	Pf growth 96h	SARS PLpro yeast	AMA1 RON2 block	Pf growth 48h
COc1ccc2[nH]cc(C(=O)CN3CCN(C/C=C/c4ccccc4)CC3)c2c1	10µM	0	-	12µM
CCCS(=O)(=O)Nc1ccc(N2CCCCC2)c(S(=O)(=O)Nc2ccccc2OC)c1	13µM	0	0	10µM
Cc1csc2nc(O)c(C(=O)NC3CCCCC3)c(=O)n12	5.9µM	0	0	12µM
Cc1c(NS(=O)(=O)c2cc(C(=O)O)ccc2Cl)c(=O)n(-c2ccccc2)n1C	0	0	0	0
C=CCn1c(SCC(=O)Nc2ccc(F)cc2)nc2cc(C(=O)O)ccc2c1=O	0	0	0	0
Clc1ccc(-c2cnc3n2CCCCC3)cc1	0	0	0	0
CC(NC(=S)Nc1ccccc1Cl)C(c1ccccc1)N1CCOCC1 (stereo not drawn)	?	0	0	?
Cc1ccc(-c2nnn(CC(=O)N(Cc3ccco3)C(C(=O)NC(C)(C)C)c3cccs3)n2)o1 (stereo not drawn)	0	0	0	15µM
O=C(COC(=O)C1CCC(=O)N1)Nc1ccc(Cl)cc1Cl (stereo not drawn)	0	0	0	0
Cc1ccn2c(NCc3ccc4c(c3)OCO4)c(-c3ccc(O)cc3)nc2c1	?	7.9µM	0	-
CCOc1ccc(/C=N/NC(=O)c2ccc(O)cc2)cc1CN1CC2CC(C1)c1cccc(=O)n1C2 (stereo not drawn)	?	?	0	?
Cc1ccc(C(=O)N2CC=C(c3ccccc3)CC2)o1	0	0	0	13µM
Cc1nn2c(Nc3ccccc3)c3c(nc2c1-c1ccccc1)CCC3	5.9µM	0	0[11.6 µM]	0
Cc1scc(C(=O)N/N=C/c2ccco2)c1C	0	0	0	0
O=C(C[N+]1(CC#Cc2ccccc2)CCCCC1)c1ccccc1	?	0	0	9.3µM
COc1ccccc1NS(=O)(=O)c1cc(NC(=O)C2CCC2)ccc1N1CCCCC1	?	0	0	?
Cc1nn2c(NCCCN(C)C)c3c(nc2c1-c1ccccc1)CCC3	10µM	0	0	-
CC(NC(=O)c1ccc(C(F)(F)F)cc1)C(c1ccccc1)N1CCOCC1 (stereo not drawn)	?	0	0	?
O=C(C[N+]1(CC#Cc2ccccc2)CCCCC1)c1ccc(Cl)cc1	0	0	0	?
Cc1cccc(CCN2C(N(C)C)=NC[C@@H]2Cc2ccccc2)c1	-	0	0	-
O=C(N/N=C/c1ccc([N+](=O)[O-])o1)c1ccncc1	6.6µM	0	0	1.9µM
CNC[C@H](O)c1ccc(OC(=O)C(C)(C)C)c(OC(=O)C(C)(C)C)c1	3.2µM	-	-	?
COCCNc1c2c(nc3c(-c4ccccc4)c(C)nn13)CCC2	?	0	0	?
CCOc1ccc(-c2cccc(NS(=O)(=O)c3cc([N+](=O)[O-])ccc3Cl)c2)nn1	?	0	0	?
CN1CCc2nc(SCc3ccccc3Br)c(C#N)cc2C1	0	0	0	?
SMILES	Pf growth 96h	SARS PLpro yeast	AMA1 RON2 block	Pf growth 48h
CCNc1nc(Oc2ccc(C(=O)OCC)cc2)nc(SC)n1	0	0	0	12µM
CCCCN(C(=O)c1ccc(NC(=O)C(C)C)cc1)c1ccccc1	?	0	0	?
Fc1ccc(-c2nc3ccccn3c2NCc2ccc3c(c2)OCO3)cc1	0	0	?	8.3µM
CCc1cc2c(=O)n(Cc3ccco3)c(SCc3c(C)noc3C)nc2s1	?	0	0	?
COC(=O)c1ccc(NC(=O)NCCCl)cc1	0	0	0	0
O=C(CS(=O)(=O)Cc1ccccc1)Nc1nnc(C(F)(F)F)s1	0	0	0	0
CC(=O)c1ccc2c(c1)OCCOCCOCCO2	0	0	0	0
CC(=O)NC1=C(NC2CCS(=O)(=O)C2)C(=O)c2ccccc2C1=O (stereo not drawn)	?	0	0	10µM
Cc1cccc(CCN2C(N(C)C)=NC[C@@H]2CC(C)C)c1	?	0	0	13µM
Cc1scc(C(=O)N/N=C/c2ccc([N+](=O)[O-])o2)c1C	1.7µM	0	-	4.1µM
Oc1ccc(-c2nc3ccccn3c2NCc2ccc3c(c2)OCO3)cc1	?	0	0	0
Cc1c(-c2ccncc2)oc2ccc(Br)cc2c1=O	?	0	-	9.3µM
COC(=O)C1=C(CSc2nc3c(cc2C#N)CN(C)CC3)OC(N)=C(C#N)C1c1ccccc1F (stereo not drawn)	12µM	0	0	?
Cc1nn2c(NCCCN(C)C)c3c(nc2c1-c1ccccc1)CCCC3	8.3µM	0	0	15µM
O=C(C[N+]1(CC#Cc2ccccc2)CCOCC1)c1ccccc1	0	0	0	13µM
Cc1ccc(NC(=O)CSc2ccccc2)cc1S(=O)(=O)N1CCCCC1	?	0	0	?
O=C(Cc1nc2ccccc2[nH]1)c1cccc([N+](=O)[O-])c1	?	0	0	12µM
Cc1csc2nc(O)c(C(=O)NC3CCCCCC3)c(=O)n12	?	0	0	12µM
O=C(CCc1nc2ccccc2[nH]1)Nc1ccccc1	0	0	0	0
Cc1ccc2occ(CN3CC4CC(C3)c3cccc(=O)n3C4)c(=O)c2c1 (stereo not drawn)	0	0	0	0
COc1cc(C(=O)Nc2nnc(CC(=O)NCc3ccccc3)s2)cc(OC)c1OC	0	?	0	0
O=C(CCc1nnc2ccc(N3CCC4(CC3)OCCO4)nn12)Nc1cc(F)ccc1F	0	0	0	0
O=C(NCC(=O)N1CCCCC1)c1ccc2ccccc2c1	0	0	0	0
CC(C)C[C@H]1CN=C(N(C)C)N1CC1CCCCCC1	?	0	0	4.1µM
CC1(C)C2CC[C@]3(C)C(CC=C4[C@@H]5C[C@@](C)(CO)[C@@H]6C[C@@]5(CC[C@]43C)C(=O)O6)[C@@]2(C)CC[C@@H]1O (stereo partly drawn)	-	-	0	-
SMILES	Pf growth 96h	SARS PLpro yeast	AMA1 RON2 block	Pf growth 48h
Cn1c(CSc2nc3ccccc3s2)nnc1SCC(=O)NCCN1CCOCC1	0	-	0	0
O=C1CCN(C(=O)Cc2ccccc2[N+](=O)[O-])CC1	0	0	0	0
Cc1nc2ccccn2c1C(=O)N/N=C/c1ccc([N+](=O)[O-])o1	2.1µM	0	?	?
COc1cc2c(cc1OC)C(c1ccccc1)N(S(C)(=O)=O)CC2 (stereo not drawn)	?	0	0	0
CS(=O)(=O)Nc1cccc(C2=NN(S(C)(=O)=O)C(c3ccc4c(c3)OCO4)C2)c1 (stereo not drawn)	2.3µM	0	0	0
CCOC(=O)c1c(C)oc2ccc(OC(=O)N3CCOCC3)cc12	?	0	0	0
Cc1cc(C)cc(NC(=O)CCc2nc3ccccc3[nH]2)c1	3.3µM	0	0	0
CN(C1=C(NC(=O)c2ccccc2)C(=O)c2ccccc2C1=O)C1CCS(=O)(=O)C1 (stereo not drawn)	5.2µM	0	0	4.7µM
CCOC(=O)CCc1nc2ccccc2[nH]c1=O	0	0	0	0
O=C(NC(C(=O)c1ccccc1)N1CCOCC1)c1ccccc1 (stereo not drawn)	10µM	0	0	0
O=c1cccc2n1CC1CC2CN(Cc2c(F)cccc2Cl)C1 (stereo not drawn)	9.3µM	0	0	0
